# Experimental data published in the supplement of paper PMC10849652.
# Targets with a hit are over-represented here; the source holds about 7,900 in all. About 0.6% of all pairs of compound and target were hits. A number with no mark means an inactive call.
# Tests used:
# Assay in all cases: log2 fold change, soluble protein after heating vs DMSO (PISA); higher = thermal stabilisation; K562 cells, 10 uM, 30 min; active = over 0.2 and 3.5 SD of the protein, either way, in both replicates (recomputed)
# [1] = compound: CC1=C(C=C(C=C1)NC(=O)C2=CC(=CC=C2)C(C)(C)C#N)NC3=CC4=C(C=C3)N=CN(C4=O)C
# How it was run: (§1)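 K562 cells at 2×10^6 cells/mL were treated with 10 μM compound for 30 min. Aliquots were heated for 3 min across 48°C-58°C, pooled, and extracted in PBS with 0.5% NP-40 at 4°C; soluble protein was the supernatant after 21,000xg for 90 min. Soluble protein was quantified by TMTpro 16plex LC-MS/MS with channel sums equalised, and reported as log2 fold change in thermal stability against DMSO controls, with values from duplicates.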
# [2] = compound: CC1=C(C=C(C=C1)NC(=O)C2=CC(=CC=C2)N(C)C)NC(=O)C3=CC=C(C=C3)O
# How it was run: as §1
# [3] = compound: CC1=CC=C(C=C1)SC2=C3C=C(SC3=CN=C2)C(=O)N
# How it was run: as §1
# [4] = compound: CC1=NC(=CC=C1)C2=C(N=C(N2)C(C)(C)C)C3=CC4=NC=CN=C4C=C3
# How it was run: as §1
# Nexturastat A = compound: CCCCN(Cc1ccc(C(=O)NO)cc1)C(=O)Nc1ccccc1 [Nexturastat A]
# How it was run: as §1
# vemurafenib = compound: CCCS(=O)(=O)Nc1ccc(F)c(C(=O)c2c[nH]c3ncc(-c4ccc(Cl)cc4)cc23)c1F [vemurafenib]
# How it was run: as §1
# [5] = compound: CCCS(=O)(=O)Nc1ccc(F)c(C(=O)c2c[nH]c3ncc(Cl)cc23)c1F
# How it was run: as §1
# [6] = compound: CCCc1cc(C)[nH]c(=O)c1CNC(=O)c1cc(-c2ccnc(N3CCN(C)CC3)c2)cc2c1cnn2C(C)C
# How it was run: as §1
# givinostat = compound: CCN(CC)Cc1ccc2cc(COC(=O)Nc3ccc(C(=O)NO)cc3)ccc2c1 [givinostat]
# How it was run: as §1
# barasertib = compound: CCN(CCCOc1ccc2c(Nc3cc(CC(=O)Nc4cccc(F)c4)[nH]n3)ncnc2c1)CCOP(=O)(O)O [barasertib]
# How it was run: as §1
# [7] = compound: CC[C@@H]1C(=O)N(C)c2cnc(Nc3ccc(C(=O)NC4CCN(C)CC4)cc3OC)nc2N1C1CCCC1
# How it was run: as §1
# volasertib = compound: CC[C@@H]1C(=O)N(C)c2cnc(Nc3ccc(C(=O)N[C@H]4CC[C@H](N5CCN(CC6CC6)CC5)CC4)cc3OC)nc2N1C(C)C [volasertib]
# How it was run: as §1
# [8] = compound: CC[C@H](C)N1C=C(C2=C(C=C(C=C21)C3=CN=C(C=C3)N4CCNCC4)C(=O)NCC5=C(C=C(NC5=O)C)C)C
# How it was run: as §1
# epoxomicin = compound: CC[C@H](C)[C@@H](C(=O)N[C@@H]([C@@H](C)O)C(=O)N[C@@H](CC(C)C)C(=O)[C@]1(CO1)C)NC(=O)[C@H]([C@@H](C)CC)N(C)C(=O)C [epoxomicin]
# How it was run: as §1
# [9] = compound: CCn1c(C(=O)N(C2CC2)C2CC2)cc2c3c(ncn3C)c(Nc3cc(C)n(C)n3)nc21
# How it was run: as §1
# [10] = compound: CCn1cc(-c2ccnc3[nH]c(-c4cccc(CN(C)C)c4)cc23)c(-c2ccc(NC(=O)N(C)C)cc2)n1
# How it was run: as §1
# [11] = compound: CN(C)CC(=O)Nc1ccc2[nH]c(=O)c3ccccc3c2c1
# How it was run: as §1
# rosiglitazone = compound: CN(CCOC1=CC=C(C=C1)C[C@H]2C(=O)NC(=O)S2)C3=CC=CC=N3 (racemic) [rosiglitazone]
# How it was run: as §1
# [12] = compound: CN1C2=C(C3=C1C(=O)N(N=C3)CC4=CC(=CC=C4)N)SC(=C2)S(=O)C
# How it was run: as §1
# [13] = compound: CN1CCC(CNc2ccc3ncc(-c4cccc(OC(F)(F)F)c4)n3n2)CC1
# How it was run: as §1
# Sequence of UniProt Q9H269 (Q9H269 whole entry, looked up): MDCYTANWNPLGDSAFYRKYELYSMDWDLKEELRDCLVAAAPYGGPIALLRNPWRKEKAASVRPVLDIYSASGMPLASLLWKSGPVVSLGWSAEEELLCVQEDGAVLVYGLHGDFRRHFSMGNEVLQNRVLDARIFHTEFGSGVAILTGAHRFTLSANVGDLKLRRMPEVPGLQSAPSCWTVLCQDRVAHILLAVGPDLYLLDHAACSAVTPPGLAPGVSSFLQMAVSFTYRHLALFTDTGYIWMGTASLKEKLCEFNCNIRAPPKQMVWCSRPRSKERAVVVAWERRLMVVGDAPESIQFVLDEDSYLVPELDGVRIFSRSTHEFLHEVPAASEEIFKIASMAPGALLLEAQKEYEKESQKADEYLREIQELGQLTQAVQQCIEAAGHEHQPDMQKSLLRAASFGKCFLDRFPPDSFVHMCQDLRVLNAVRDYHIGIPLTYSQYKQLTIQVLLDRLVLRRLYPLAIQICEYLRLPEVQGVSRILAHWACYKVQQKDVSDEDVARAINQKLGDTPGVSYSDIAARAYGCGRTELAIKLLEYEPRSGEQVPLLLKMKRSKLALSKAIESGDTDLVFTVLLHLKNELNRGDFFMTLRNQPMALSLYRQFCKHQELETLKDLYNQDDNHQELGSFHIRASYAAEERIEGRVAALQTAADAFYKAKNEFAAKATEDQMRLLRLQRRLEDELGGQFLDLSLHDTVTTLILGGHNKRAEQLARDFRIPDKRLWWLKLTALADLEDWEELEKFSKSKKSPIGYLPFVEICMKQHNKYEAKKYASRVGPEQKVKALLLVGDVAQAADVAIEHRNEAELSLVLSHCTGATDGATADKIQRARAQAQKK
# Sequence of UniProt Q96HV5 (Q96HV5 whole entry, looked up): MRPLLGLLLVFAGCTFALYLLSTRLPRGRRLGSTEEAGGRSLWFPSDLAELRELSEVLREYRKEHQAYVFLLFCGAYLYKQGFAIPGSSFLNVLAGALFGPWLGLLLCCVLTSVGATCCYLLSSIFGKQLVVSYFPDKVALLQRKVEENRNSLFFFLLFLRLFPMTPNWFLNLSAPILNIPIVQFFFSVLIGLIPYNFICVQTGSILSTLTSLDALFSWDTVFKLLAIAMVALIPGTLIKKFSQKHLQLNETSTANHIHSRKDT
# Sequence of UniProt Q15642 (Q15642 whole entry, looked up): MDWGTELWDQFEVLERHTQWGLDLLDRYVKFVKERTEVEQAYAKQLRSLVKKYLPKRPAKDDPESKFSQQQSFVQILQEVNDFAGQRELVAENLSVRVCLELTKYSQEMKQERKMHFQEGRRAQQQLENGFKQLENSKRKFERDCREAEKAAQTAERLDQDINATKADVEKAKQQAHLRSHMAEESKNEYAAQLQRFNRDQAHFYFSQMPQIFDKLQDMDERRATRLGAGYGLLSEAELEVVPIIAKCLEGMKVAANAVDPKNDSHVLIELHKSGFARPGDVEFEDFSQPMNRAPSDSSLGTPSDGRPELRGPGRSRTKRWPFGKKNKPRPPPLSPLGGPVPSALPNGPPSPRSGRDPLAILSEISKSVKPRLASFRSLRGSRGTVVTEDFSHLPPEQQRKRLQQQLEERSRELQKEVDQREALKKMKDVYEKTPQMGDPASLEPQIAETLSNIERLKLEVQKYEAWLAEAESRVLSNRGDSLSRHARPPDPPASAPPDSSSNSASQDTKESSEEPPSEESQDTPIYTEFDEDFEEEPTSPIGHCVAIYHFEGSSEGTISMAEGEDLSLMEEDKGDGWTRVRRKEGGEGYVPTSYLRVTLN
# Sequence of UniProt O43379 (O43379 whole entry, looked up): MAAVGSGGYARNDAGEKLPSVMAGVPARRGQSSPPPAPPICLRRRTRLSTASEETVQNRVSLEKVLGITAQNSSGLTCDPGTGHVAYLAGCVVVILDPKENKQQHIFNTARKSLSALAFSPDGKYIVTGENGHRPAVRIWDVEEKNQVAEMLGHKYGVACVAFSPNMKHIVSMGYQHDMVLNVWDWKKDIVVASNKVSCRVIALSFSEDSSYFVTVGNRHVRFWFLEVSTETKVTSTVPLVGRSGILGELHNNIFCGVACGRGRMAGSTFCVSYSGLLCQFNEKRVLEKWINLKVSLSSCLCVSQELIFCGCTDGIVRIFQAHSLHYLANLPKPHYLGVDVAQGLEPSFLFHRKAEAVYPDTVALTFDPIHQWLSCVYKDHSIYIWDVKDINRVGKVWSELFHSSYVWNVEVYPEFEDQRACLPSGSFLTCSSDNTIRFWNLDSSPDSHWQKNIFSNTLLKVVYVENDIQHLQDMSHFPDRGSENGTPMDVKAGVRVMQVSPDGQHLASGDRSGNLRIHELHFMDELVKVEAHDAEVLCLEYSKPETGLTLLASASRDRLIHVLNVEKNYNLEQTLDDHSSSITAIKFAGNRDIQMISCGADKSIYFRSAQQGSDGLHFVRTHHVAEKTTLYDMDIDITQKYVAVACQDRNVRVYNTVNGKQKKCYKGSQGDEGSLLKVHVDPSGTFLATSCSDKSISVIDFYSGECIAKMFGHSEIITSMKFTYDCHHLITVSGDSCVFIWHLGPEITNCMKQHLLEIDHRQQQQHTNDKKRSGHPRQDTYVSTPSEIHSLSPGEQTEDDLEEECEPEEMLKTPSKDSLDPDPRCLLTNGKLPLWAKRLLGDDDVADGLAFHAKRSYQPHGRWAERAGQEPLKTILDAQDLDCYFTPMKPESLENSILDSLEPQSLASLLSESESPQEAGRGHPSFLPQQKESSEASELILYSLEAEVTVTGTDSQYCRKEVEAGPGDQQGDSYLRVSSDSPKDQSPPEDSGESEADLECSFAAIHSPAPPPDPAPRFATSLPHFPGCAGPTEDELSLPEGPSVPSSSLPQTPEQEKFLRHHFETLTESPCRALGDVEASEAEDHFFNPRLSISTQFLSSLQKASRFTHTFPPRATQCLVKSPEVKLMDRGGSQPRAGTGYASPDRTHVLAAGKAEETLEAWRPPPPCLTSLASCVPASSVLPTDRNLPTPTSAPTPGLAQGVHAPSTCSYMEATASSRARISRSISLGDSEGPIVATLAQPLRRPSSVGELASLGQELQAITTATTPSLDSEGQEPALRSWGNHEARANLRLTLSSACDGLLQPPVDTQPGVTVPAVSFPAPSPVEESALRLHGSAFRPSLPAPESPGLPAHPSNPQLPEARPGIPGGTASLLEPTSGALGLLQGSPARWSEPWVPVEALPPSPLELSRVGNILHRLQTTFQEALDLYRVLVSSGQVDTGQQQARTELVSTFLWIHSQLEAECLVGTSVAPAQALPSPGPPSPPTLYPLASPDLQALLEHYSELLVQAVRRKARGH
# Sequence of UniProt Q8N1B4 (Q8N1B4 whole entry, looked up): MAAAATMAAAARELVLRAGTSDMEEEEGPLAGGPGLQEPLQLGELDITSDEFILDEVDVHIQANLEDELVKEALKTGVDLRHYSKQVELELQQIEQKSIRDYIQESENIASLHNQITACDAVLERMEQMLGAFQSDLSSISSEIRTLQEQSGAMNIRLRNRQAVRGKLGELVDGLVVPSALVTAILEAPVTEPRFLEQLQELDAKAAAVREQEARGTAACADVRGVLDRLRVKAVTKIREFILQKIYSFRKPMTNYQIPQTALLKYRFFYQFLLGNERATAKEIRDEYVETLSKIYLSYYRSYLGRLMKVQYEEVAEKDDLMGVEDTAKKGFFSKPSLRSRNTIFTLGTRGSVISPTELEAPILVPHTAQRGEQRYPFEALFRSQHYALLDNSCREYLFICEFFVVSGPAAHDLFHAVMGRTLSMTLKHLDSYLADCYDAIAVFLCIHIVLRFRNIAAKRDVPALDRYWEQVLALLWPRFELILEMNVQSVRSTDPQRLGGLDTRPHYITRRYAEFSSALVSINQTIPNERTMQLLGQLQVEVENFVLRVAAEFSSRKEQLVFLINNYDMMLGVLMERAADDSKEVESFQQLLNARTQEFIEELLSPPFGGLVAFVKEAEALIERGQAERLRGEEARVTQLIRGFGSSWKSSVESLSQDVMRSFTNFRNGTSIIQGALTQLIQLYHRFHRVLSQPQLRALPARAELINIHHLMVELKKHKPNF
# Sequence of UniProt Q9UID3 (Q9UID3 whole entry, looked up): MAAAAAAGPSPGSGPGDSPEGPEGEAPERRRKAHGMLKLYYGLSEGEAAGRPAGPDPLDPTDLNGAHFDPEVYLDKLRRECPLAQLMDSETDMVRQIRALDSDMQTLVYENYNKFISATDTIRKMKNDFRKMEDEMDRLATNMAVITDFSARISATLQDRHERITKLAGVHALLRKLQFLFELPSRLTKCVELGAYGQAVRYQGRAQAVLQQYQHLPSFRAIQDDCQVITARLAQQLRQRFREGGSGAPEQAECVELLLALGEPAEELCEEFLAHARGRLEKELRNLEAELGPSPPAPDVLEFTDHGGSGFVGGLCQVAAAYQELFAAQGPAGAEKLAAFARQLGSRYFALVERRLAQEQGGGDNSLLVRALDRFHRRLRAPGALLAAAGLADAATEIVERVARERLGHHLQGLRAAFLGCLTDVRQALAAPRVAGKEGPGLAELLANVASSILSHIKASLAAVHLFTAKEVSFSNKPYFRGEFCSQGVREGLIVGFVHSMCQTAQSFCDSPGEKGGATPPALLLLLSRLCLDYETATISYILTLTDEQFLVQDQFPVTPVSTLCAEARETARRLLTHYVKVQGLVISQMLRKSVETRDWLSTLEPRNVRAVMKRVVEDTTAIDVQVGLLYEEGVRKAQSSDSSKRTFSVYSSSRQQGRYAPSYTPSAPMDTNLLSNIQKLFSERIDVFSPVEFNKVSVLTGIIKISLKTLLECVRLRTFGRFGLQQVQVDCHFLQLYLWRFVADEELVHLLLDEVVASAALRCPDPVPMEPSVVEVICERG
# Sequence of UniProt Q8TBZ6 (Q8TBZ6 whole entry, looked up): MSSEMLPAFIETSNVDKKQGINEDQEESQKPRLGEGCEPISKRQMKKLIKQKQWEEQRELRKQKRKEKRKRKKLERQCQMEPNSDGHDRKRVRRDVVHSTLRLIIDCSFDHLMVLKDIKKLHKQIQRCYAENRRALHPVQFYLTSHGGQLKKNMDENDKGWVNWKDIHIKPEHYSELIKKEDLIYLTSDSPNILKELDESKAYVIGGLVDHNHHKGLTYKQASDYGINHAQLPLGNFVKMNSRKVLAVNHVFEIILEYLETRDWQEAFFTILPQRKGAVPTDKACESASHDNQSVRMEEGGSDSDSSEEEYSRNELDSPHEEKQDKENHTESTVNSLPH
Target,log2 fold change [1],log2 fold change [2],log2 fold change [3],log2 fold change [4],log2 fold change (Nexturastat A),log2 fold change (vemurafenib),log2 fold change [5],log2 fold change [6],log2 fold change (givinostat),log2 fold change (barasertib),log2 fold change [7],log2 fold change (volasertib),log2 fold change [8],log2 fold change (epoxomicin),log2 fold change [9],log2 fold change [10],log2 fold change [11],log2 fold change (rosiglitazone),log2 fold change [12],log2 fold change [13]
WARS2 (UniProt Q9UGM6),-0.03,0.032,0.018,0.074,-0.128,0.048,0.136,0.042,-0.026,0.012,-0.07,-0.323 (active),0.099,0.016,0.043,-0.03,0.043,0.074,-0.055,-0.099
USP24 (UniProt Q9UPU5),0.114,-0.026,0,0.012,-0.047,0,0.052,-0.042,0.011,-0.053,-0.04,-0.1,-0.047,0.073,-0.072,-0.062,0.055,-0.025,-0.123,0.137
USP25 isoform 3 (UniProt Q9UHP3),0.004,0.008,-0.009,0.045,-0.029,0.04,0.027,0.024,0.015,0.02,-0.085,-0.297 (active),0.046,0.008,-0.016,-0.004,0.041,0.022,-0.03,-0.006
UBXN10 (UniProt Q96LJ8),0.007,-0.026,-0.071,0.037,0.107,-0.264,-0.024,-0.115,0.059,-0.068,-0.057,-0.319,0.156,0.127,0.034,0.014,-0.088,0.009,0.087,-0.103
VPS52 (UniProt Q8N1B4),-0.071,-0.001,-0.009,0.005,0.079,0.023,0.006,0.048,-0.004,0.054,-0.107,-0.383 (active),0.153,0.092,0.012,0.006,-0.021,0.094,0.037,-0.027
TNFRSF10A (UniProt O00220),0.006,0.035,0.016,-0.015,0.089,-0.073,-0.044,0.004,-0.042,0.016,0.046,0.001,-0.02,-0.047,-0.037,-0.104,-0.123,-0.053,-0.02,-0.007
WDR7 (UniProt Q9Y4E6),-0.029,-0.008,-0.016,-0.025,-0.216,0.091,0.083,0.202,0.067,0.03,-0.09,-0.415 (active),0.027,-0.007,-0.085,-0.007,0.279,0.082,0.034,-0.199
TRMT10A (UniProt Q8TBZ6),0.006,-0.004,0.063,0.031,-0.079,0.014,-0.017,-0.011,-0.004,-0.019,0.016,-0.013,0.033,0.003,-0.026,-0.037,0.047,0.034,-0.135,-0.075
TRIP10 isoform 2 (UniProt Q15642),-0.068,-0.04,0.019,0.046,0.12,0.026,0.177,0.004,0.01,0.011,-0.033,-0.276,-0.018,-0.285,-0.073,-0.101,-0.18,-0.012,0.045,-0.075
XPOT (UniProt O43592),0.018,-0.031,0.023,0.029,-0.012,0.039,0.128,0.014,0.007,0.08,-0.363 (active),-0.855 (active),0.04,-0.033,0,0.021,0.058,0.059,-0.028,-0.16
TMEM41A (UniProt Q96HV5),0.039,0.093,0.002,0.014,-0.138,-0.163,-0.101,-0.021,-0.043,0.001,0.036,0.035,-0.05,-0.055,0.021,0.165,-0.049,-0.002,0,0.01
WDR62 isoform 4 (UniProt O43379),-0.123,-0.015,-0.055,-0.033,0.029,0.008,0.053,-0.014,0.022,0.032,-0.02,-0.496 (active),0.04,0,0.006,0.007,-0.035,0.064,0.047,-0.161
UBE4B isoform 4 (UniProt O95155),0.007,-0.012,0.001,0.014,-0.017,0.024,0.045,-0.008,0.008,0.042,-0.046,-0.229 (active),0.024,0.023,0,-0.005,0.01,0.05,-0.003,-0.079
VPS51 (UniProt Q9UID3),0,-0.031,-0.045,0.017,0.032,0.034,0.021,0.032,0.071,0.059,-0.028,-0.335 (active),-0.036,-0.015,-0.033,0.003,0.032,0.016,0.094,-0.135
VPS16 (UniProt Q9H269),0.023,0.011,0.032,-0.013,0.038,0.017,0.109,0,0.075,-0.086,-0.244,-0.671 (active),0.042,0.045,0.003,-0.072,0.083,0.113,0.026,-0.316
WDR43 (UniProt Q15061),-0.015,0.018,0.009,-0.001,-0.097,-0.027,0.012,-0.061,-0.007,-0.033,0.029,-0.029,-0.04,-0.026,0,0.036,0.004,-0.025,-0.04,0.192
